Measurements as given in PubChem BioAssay (NCATS).
Results filed as inconclusive are left out. Active and inactive are the calls of the source. Calls follow the shape of the dose curve; as a rule, active = well fitted curve in the direction sought with a large enough effect; inconclusive = small, poorly fitted or top-dose-only effect, or another doubt; inactive = no such curve, though single readings can be large; an effect the other way counts as inactive or inconclusive.

How the values were obtained:
[1] = Quantitative High-Throughput drug screen in 47 multiple myeloma cell lines against the NCATS MIPE library collection: EJM_DSMZ cell viability assay (AID 1918926; also: nearly all actives have a fitted effect of over 30% in size)
Procedure, shortened: (§1)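 Relative luminescence from CellTiter-Glo served as the viability signal, referenced to DMSO-treated (100%) and cell-free medium (0%) controls. Treatment lasted 48 hours at 37C with 500 cells per well.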

[2] = Quantitative High-Throughput drug screen in 47 multiple myeloma cell lines against the NCATS MIPE library collection: ARP1_JJKsccF8 cell viability assay (AID 1918928; also: nearly all actives have a fitted effect of over 40% in size)
Procedure, shortened: (§2)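 Cell viability inhibition in this qHTS is measured via ATP content (CellTiter-Glo) after 48 h drug exposure at 37 °C. Wells hold 500 cells; DMSO-treated wells define 100% and medium-only wells 0%.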

[3] = Quantitative High-Throughput drug screen in 47 multiple myeloma cell lines against the NCATS MIPE library collection: ARD_JJKsccE7 cell viability assay (AID 1918929)
Procedure, shortened: as §1

[4] = Quantitative High-Throughput drug screen in 47 multiple myeloma cell lines against the NCATS MIPE library collection: Karpas620_DSMZ cell viability assay (AID 1918959); also: nearly all actives have a fitted effect of over 30% in size
Procedure, shortened: (§3)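 qHTS of the MIPE 4.0 collection: 500 myeloma cells/well, 48 h drug exposure at 37C in 5% CO2, then CellTiter-Glo for 5 min at room temperature before luminescence reading.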

[5] = Quantitative High-Throughput drug screen in 47 multiple myeloma cell lines against the NCATS MIPE library collection: KMM1_JCRB cell viability assay (AID 1918960); also: nearly all actives have a fitted effect of over 30% in size
Procedure, shortened: as §2

[6] = Quantitative High-Throughput drug screen in 47 multiple myeloma cell lines against the NCATS MIPE library collection: JIM1_ECACC cell viability assay (AID 1918964)
Procedure, shortened: as §1

[7] = Quantitative High-Throughput drug screen in 47 multiple myeloma cell lines against the NCATS MIPE library collection: H1112_PLB cell viability assay (AID 1918967; also: nearly all actives have a fitted effect of over 30% in size)
Procedure, shortened: as §1

[8] = Quantitative High-Throughput drug screen in 47 multiple myeloma cell lines against the NCATS MIPE library collection: Karpas25_ECACC cell viability assay (AID 1918968; also: nearly all actives have a fitted effect of over 35% in size)
Procedure, shortened: as §1

[9] = Quantitative High-Throughput drug screen in 47 multiple myeloma cell lines against the NCATS MIPE library collection: KMS27_JCRB cell viability assay (AID 1918970); also: nearly all actives have a fitted effect of over 30% in size
Procedure, shortened: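 ATP-based viability (CellTiter-Glo luminescence) is measured in cells treated 48 h with approved and investigational drugs at 37 °C. Controls are DMSO-only wells for full viability and media-only wells for none.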

[10] = Quantitative High-Throughput drug screen in 47 multiple myeloma cell lines against the NCATS MIPE library collection: KMS12BM_JCRB cell viability assay (AID 1918971); also: nearly all actives have a fitted effect of over 35% in size
Procedure, shortened: (§4)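 Myeloma cell lines, 500 cells per well, exposed to MIPE 4.0 library compounds for 48 h at 37C, 5% CO2. Viability from ATP by CellTiter-Glo luminescence; normalised to DMSO (100%) and media-only (0%) wells.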

[11] = Quantitative High-Throughput drug screen in 47 multiple myeloma cell lines against the NCATS MIPE library collection: KMS12PE_JCRB cell viability assay (AID 1918972); also: nearly all actives have a fitted effect of over 30% in size
Procedure, shortened: (§5)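 Luminescent ATP measurement with CellTiter-Glo gives viability, scaled between DMSO-only wells (100%) and media-only wells (0%). Cells, 500 per well, faced library compounds for 48 hours at 37C.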

[12] = Quantitative High-Throughput drug screen in 47 multiple myeloma cell lines against the NCATS MIPE library collection: KMS26_JCRB cell viability assay (AID 1918975); also: nearly all actives have a fitted effect of over 45% in size
Procedure, shortened: as §4

[13] = Quantitative High-Throughput drug screen in 47 multiple myeloma cell lines against the NCATS MIPE library collection: AMO1_DSMZ cell viability assay (AID 1918927; also: nearly all actives have a fitted effect of over 30% in size)
Procedure, shortened: as §1

[14] = Quantitative High-Throughput drug screen in 47 multiple myeloma cell lines against the NCATS MIPE library collection: KHM11_PLB cell viability assay (AID 1918962); also: nearly all actives have a fitted effect of over 35% in size
Procedure, shortened: as §3

[15] = Quantitative High-Throughput drug screen in 47 multiple myeloma cell lines against the NCATS MIPE library collection: INA6_PLB cell viability assay (AID 1918965; also: nearly all actives have a fitted effect of over 55% in size)
Procedure, shortened: as §5

[16] = Quantitative High-Throughput drug screen in 47 multiple myeloma cell lines against the NCATS MIPE library collection: JJN3_DSMZ cell viability assay (AID 1918966; also: nearly all actives have a fitted effect of over 50% in size)
Procedure, shortened: as §1

[17] = Quantitative High-Throughput drug screen in 47 multiple myeloma cell lines against the NCATS MIPE library collection: KMS20_JCRB cell viability assay (AID 1918973); also: nearly all actives have a fitted effect of over 45% in size
Procedure, shortened: as §1

[18] = Quantitative High-Throughput drug screen in 47 multiple myeloma cell lines against the NCATS MIPE library collection: Karpas417_ECACC cell viability assay (AID 1918961); settings: Karpas417 myeloma viability, CellTiter-Glo ATP luminescence, 48 h; viability (% of DMSO): at 45.8 µM (top of the series)
Procedure, shortened: as §5

[19] = Quantitative High-Throughput drug screen in 47 multiple myeloma cell lines against the NCATS MIPE library collection: JIM3_ECACC cell viability assay (AID 1918963; also: nearly all actives have a fitted effect of over 35% in size)
Procedure, shortened: as §3

[20] = Quantitative High-Throughput drug screen in 47 multiple myeloma cell lines against the NCATS MIPE library collection: KMS21BM_JCRB cell viability assay (AID 1918974); settings: ATP luminescence, 48 h; viability: at 45.8 µM (top of the series)
Procedure, shortened: as §1
Potency is read from the fitted curve at half-maximal effect.

SMILES | Potency [1] | Potency [2] | Potency [3] | Potency [4] | Potency [5] | Potency [6] | Potency [7] | Potency [8] | Potency [9] | Potency [10] | Potency [11] | Potency [12] | Potency [13] | Potency [14] | Potency [15] | Potency [16] | Potency [17] | Potency [18] | Potency [19] | Potency [20]
O=C(O)CNC(=O)c1c(O)c2ccccc2n(Cc2ccccc2)c1=O | inactive | inactive | inactive | inactive | inactive | inactive | inactive | inactive | inactive | inactive | inactive | inactive |  |  |  |  |  |  |  | 
Cc1[nH]nc2ccc(-c3cncc(OC[C@@H](N)Cc4c[nH]c5ccccc45)c3)cc12 | 935 nM (active) | 3320 nM (active) | inactive | inactive |  |  | 935 nM (active) | 2350 nM (active) | inactive | 2640 nM (active) | inactive | 1180 nM (active) | inactive | 132 nM (active) | 372 nM (active) | 264 nM (active) | 1180 nM (active) |  |  | 
NC1=NC(=O)N2CC12 (configuration not stated) | inactive |  | 18700 nM (active) | 9350 nM (active) | 11800 nM (active) | 13200 nM (active) |  |  | 7430 nM (active) |  | 10500 nM (active) |  | 13200 nM (active) |  | 18700 nM (active) |  |  | 1660 nM (active) |  | 
CCN1C[C@]2(OC(=O)c3ccccc3NC(C)=O)CC[C@H](OC)[C@@]34[C@H]5CC6[C@@H](OC)C[C@](O)(C(C[C@@H]23)[C@@H]14)[C@@]5(O)[C@@H]6OC | inactive |  |  | inactive |  |  | inactive | inactive |  |  | inactive | inactive | inactive |  | inactive |  |  |  |  | 
C=C[C@@H]1CN2CCC1C[C@@H]2[C@@H](O)c1ccnc2ccccc12 (some centres not stated) | 9350 nM (active) |  |  | 5260 nM (active) |  |  |  | 8330 nM (active) | 5260 nM (active) | 23500 nM (active) | 7430 nM (active) |  | 5900 nM (active) |  | 23500 nM (active) |  |  |  |  | 
CCOC(=O)c1cncn1[C@H](C)c1ccccc1 | inactive |  |  |  | inactive | inactive | inactive | inactive | inactive | 5260 nM (active) |  | inactive | inactive | inactive | inactive |  |  |  |  | 
CC(N[C@H]1C[C@H]1c1ccccc1)c1ccc2c(c1)OCCO2 (some centres not stated) | inactive | 8330 nM (active) |  | inactive |  | inactive | inactive | inactive | inactive | 1870 nM (active) | inactive | 5260 nM (active) | inactive | inactive | inactive |  | 1 nM (active) |  | inactive | 
CCN1CCN(C(=O)Cc2ccc(Nc3ncc(F)c(Nc4ccc(C(=O)Nc5ccccc5Cl)cc4)n3)cc2)CC1 | 8330 nM (active) | 3720 nM (active) | 743 nM (active) | 1870 nM (active) |  | 2090 nM (active) | 6620 nM (active) | 2350 nM (active) | 2960 nM (active) | 7430 nM (active) | 1050 nM (active) | 8330 nM (active) |  | 2350 nM (active) | 935 nM (active) | 7430 nM (active) | 1180 nM (active) | 2960 nM (active) | 3720 nM (active) | 
O=c1cccc2n1CC1CNC[C@H]2C1 | inactive |  |  | 13200 nM (active) | 11800 nM (active) |  |  | 23500 nM (active) |  | inactive | 9350 nM (active) | inactive | 13200 nM (active) | inactive | 14800 nM (active) | inactive | 11800 nM (active) |  | inactive | 
O=c1[nH]c2ccc(Cl)cc2c(N[C@@H]2CN3CCC2CC3)c1-c1nc2ccccc2[nH]1 | 418 nM (active) | 2640 nM (active) | 935 nM (active) | 5900 nM (active) |  | 41.8 nM (active) | 418 nM (active) | 235 nM (active) | 187 nM (active) | 1660 nM (active) | 83.3 nM (active) | 2640 nM (active) |  | 235 nM (active) | 33.2 nM (active) | 1050 nM (active) | 166 nM (active) | 332 nM (active) | 74.3 nM (active) | 26.4 nM (active)
